Activity calls are given as the source filed them. Unless noted, how the calls were made is not given here.

Test [1] is described as follows: anti-His antibody binders, primary screen, artefact control for SMM control protein annotation, biochemical, small-molecule microarray, 635 nm fluorescence (AID 1128).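 Further: score merges feature fluorescence with signal-to-noise for each printed compound spot.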 As to conditions: anti-His Alexa647 antibody binding, higher = more signal.
Test [2] deals with Human papillomavirus type 1a E7 protein (residues 1-88). In words: HPV1a E7 small-molecule binders, primary screen, biochemical, small-molecule microarray, residues 1-88, 635 nm (AID 1129). Particulars: small-molecule microarray binding, fluorescence 635 nm; higher = more signal.
Test [3] has as its target Focal adhesion kinase 1 (Homo sapiens) (UniProt Q05397). In words: small-molecule microarray binders of FAK, primary screen, biochemical, 635/667 nm fluorescence, BSA, DTT (AID 1130).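 Further: composite of spot emission at 667 nm and signal to noise over triplicate slides.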 Particulars: PTK2 binding, 635 nm fluorescence, higher = more signal.
Test [4] concerns Fibrinogen (Alexa647-labelled). In words: fibrinogen binders on compound microarrays, profiling panel, artefact control for SMM control-protein annotation, biochemical, small-molecule microarray, 635/667 nm fluorescence (AID 1131).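 Further: z-score merges 667 nm fluorescence with per-spot signal-to-noise over triplicate slides.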 As to conditions: fibrinogen-A647 binding fluorescence, higher = more signal.
Test [5] concerns the target Follistatin (Homo sapiens) (UniProt P19883). Kind of test: follistatin binders on small-molecule microarrays, primary screen, biochemical, small-molecule microarray, 635/667 nm fluorescence (AID 1132). As to conditions: FST binding, 635 nm fluorescence, higher = more signal.
For test [6], the target named is Fibroblast growth factor 2 (Homo sapiens) (UniProt P09038). In words: FGF2 binders on small-molecule microarrays, primary screen, biochemical, small-molecule microarray, 635/667 nm fluorescence (AID 1133). As to conditions: small-molecule microarray binding, FGF2, fluorescence 635/667; higher = more signal.
Fibroblast growth factor 2 (Homo sapiens), sequence (P09038 whole entry, looked up): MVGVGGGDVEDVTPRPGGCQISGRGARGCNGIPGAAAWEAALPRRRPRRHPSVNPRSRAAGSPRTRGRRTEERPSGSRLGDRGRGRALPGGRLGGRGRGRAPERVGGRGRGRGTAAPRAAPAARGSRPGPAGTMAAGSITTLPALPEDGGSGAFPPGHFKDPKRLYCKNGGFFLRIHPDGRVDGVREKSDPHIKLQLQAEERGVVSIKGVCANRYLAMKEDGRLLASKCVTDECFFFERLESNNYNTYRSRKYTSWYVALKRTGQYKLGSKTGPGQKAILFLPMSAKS
The nature of test [7]: mitochondrial membrane potential change in A549 cells, profiling panel, cell-based, JC-1 fluorescence, basal, 24 h, 100 nL (AID 1138).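 Further: A549 lung adenocarcinoma cells under basal conditions with no added stimulus; test concentration not given here.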 As to conditions: higher = more signal.
In another test the test system is Lefty1. In words: Lefty1 binders on small-molecule microarrays, primary screen, biochemical, small-molecule microarray, 635/667 nm fluorescence (AID 1139). As to conditions: small-molecule microarray binding, fluorescence 635/667; higher = more signal.
The test system of test [8] is wheat germ agglutinin (Triticum aestivum), Alexa647-labelled. In words: wheat germ agglutinin binders on compound microarrays, profiling panel, artefact control for SMM control-protein annotation, biochemical, small-molecule microarray, 635/667 nm fluorescence (AID 1140).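 Further: score merges 667 nm feature emission with signal to noise over triplicate slides.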 As to conditions: WGA-A647 binding, 635 nm fluorescence, higher = more signal.
Test [9] concerns the target Luciferin 4-monooxygenase (Photinus pyralis) (UniProt P08659). In words: firefly luciferase enzyme inhibitors, primary screen, biochemical, luminescence, purified enzyme, 2006 set (AID 1141).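 Further: cell-free assay with purified firefly luciferase at 100 ng per well in PBS; test concentration not given here.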 As to conditions: SteadyGlo luminescence, 30 min, higher = more signal, called active from +8 up or from −8 down.
Test [10] concerns Wnt5a (protein binding on small-molecule microarray). Kind of test: Wnt5a binders on small-molecule microarray, primary screen, biophysical, 635/667 nm fluorescence (AID 1142).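 Further: fluorescence read at 667 nm with signal to noise per printed feature.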 Particulars: 635 nm fluorescence, higher = more signal.
The nature of test [11]: cell viability in Huh7 cells, primary screen, cytotoxicity control for HCV replication inhibitor project, CellTiter-Glo luminescence, basal, 48 h (AID 1143).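 Further: Huh7 hepatoma cells carrying a hepatitis C replication reporter with no stimulus; test concentration not given here.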 As to conditions: Huh7 HCV replicon, higher = more signal, called active from +8 up or from −8 down.
Test [12] is described as follows: P. aeruginosa biofilm formation inhibitors, primary screen, PAO1 strain, BacTiter-Glo luminescence, LB-PBS (AID 1144). As to conditions: 12 h, higher = more signal.
The nature of test [13]: CREB reporter modulators without forskolin, primary screen, cell-based, PC12, CRE-LacZ reporter, unstimulated (AID 1145). Particulars: no forskolin, luminescence, 4.5 h, higher = more signal, called active from +8 up or from −8 down.
Test [14] is described as follows: CREB reporter modulators under forskolin, primary screen, cell-based, PC12, CRE-LacZ reporter, forskolin-stimulated (AID 1146).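 Further: PC12 cells with 6xCRE LacZ reporter stimulated by forskolin 10 µM; beta-galactosidase reporter signal reflecting CREB driven transcription.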 Particulars: luminescence, 4.5 h, higher = more signal, called active from +8 up or from −8 down.
For test [15], the target named is Streptavidin (Streptomyces avidinii) (UniProt P22629). In words: streptavidin binders on small-molecule microarray, primary screen, artefact control for SMM compound annotation, biophysical, 635/667 nm fluorescence (AID 1147).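 Further: signal reflects streptavidin binding to arrayed compounds as a control protein.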 Particulars: streptavidin binding, higher = more signal.
Streptavidin (Streptomyces avidinii), sequence (P22629 whole entry, looked up): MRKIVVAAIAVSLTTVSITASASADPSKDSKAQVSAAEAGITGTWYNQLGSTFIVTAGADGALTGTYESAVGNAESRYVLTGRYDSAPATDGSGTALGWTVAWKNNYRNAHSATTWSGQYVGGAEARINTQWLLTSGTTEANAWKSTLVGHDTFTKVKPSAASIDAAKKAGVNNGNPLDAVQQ
Test [16] can be described thus: small-molecule binders of probe aInhba, primary screen, biochemical, small-molecule microarray, 635/667 nm fluorescence (AID 1148).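 Further: score merges 667nm spot fluorescence with signal-to-noise for antibody binding to printed compounds.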 Particulars: higher = more signal.
The target in test [17] is Torsin-1A (Homo sapiens) (UniProt O14656). Kind of test: torsin A binders from cell lysate, primary screen, small-molecule microarray, wild-type, 635/667 nm (AID 1149). As to conditions: COS7 hTOR1A-WT lysate, 635 nm fluorescence, higher = more signal.
Torsin-1A (Homo sapiens), sequence (O14656 whole entry, looked up): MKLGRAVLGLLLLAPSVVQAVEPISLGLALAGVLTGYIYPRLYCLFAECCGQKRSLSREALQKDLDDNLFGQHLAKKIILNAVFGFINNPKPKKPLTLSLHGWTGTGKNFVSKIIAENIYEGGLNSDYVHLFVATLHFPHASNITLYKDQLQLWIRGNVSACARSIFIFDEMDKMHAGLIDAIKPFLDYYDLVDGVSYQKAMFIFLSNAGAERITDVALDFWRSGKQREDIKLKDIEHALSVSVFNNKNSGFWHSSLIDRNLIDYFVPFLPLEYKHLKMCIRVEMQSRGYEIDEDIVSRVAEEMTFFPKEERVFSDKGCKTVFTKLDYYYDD
Test [18] has the same target. In words: small-molecule binders of mutant TOR1A in lysate, primary screen, cell lysate, small-molecule microarray, COS7 lysate, 635/667 nm fluorescence (AID 1150).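 Further: score pools 667 nm emission and signal to noise measuring lysate protein binding.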 As to conditions: COS7 hTOR1A mutant lysate, 635 nm fluorescence, higher = more signal.
Test [19] relates to Sonic hedgehog protein (Shh). Kind of test: small-molecule binders of Shh protein, primary screen, biochemical, small-molecule microarray, 635/667 nm fluorescence (AID 1151).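 Further: Shh protein binding to compounds spotted on small-molecule microarray slides; score combines spot fluorescence intensity with signal-to-noise across triplicate slides.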 As to conditions: small-molecule microarray binding, 635 nm fluorescence; higher = more signal.

Focal adhesion kinase 1 (Homo sapiens), sequence (Q05397 whole entry, looked up): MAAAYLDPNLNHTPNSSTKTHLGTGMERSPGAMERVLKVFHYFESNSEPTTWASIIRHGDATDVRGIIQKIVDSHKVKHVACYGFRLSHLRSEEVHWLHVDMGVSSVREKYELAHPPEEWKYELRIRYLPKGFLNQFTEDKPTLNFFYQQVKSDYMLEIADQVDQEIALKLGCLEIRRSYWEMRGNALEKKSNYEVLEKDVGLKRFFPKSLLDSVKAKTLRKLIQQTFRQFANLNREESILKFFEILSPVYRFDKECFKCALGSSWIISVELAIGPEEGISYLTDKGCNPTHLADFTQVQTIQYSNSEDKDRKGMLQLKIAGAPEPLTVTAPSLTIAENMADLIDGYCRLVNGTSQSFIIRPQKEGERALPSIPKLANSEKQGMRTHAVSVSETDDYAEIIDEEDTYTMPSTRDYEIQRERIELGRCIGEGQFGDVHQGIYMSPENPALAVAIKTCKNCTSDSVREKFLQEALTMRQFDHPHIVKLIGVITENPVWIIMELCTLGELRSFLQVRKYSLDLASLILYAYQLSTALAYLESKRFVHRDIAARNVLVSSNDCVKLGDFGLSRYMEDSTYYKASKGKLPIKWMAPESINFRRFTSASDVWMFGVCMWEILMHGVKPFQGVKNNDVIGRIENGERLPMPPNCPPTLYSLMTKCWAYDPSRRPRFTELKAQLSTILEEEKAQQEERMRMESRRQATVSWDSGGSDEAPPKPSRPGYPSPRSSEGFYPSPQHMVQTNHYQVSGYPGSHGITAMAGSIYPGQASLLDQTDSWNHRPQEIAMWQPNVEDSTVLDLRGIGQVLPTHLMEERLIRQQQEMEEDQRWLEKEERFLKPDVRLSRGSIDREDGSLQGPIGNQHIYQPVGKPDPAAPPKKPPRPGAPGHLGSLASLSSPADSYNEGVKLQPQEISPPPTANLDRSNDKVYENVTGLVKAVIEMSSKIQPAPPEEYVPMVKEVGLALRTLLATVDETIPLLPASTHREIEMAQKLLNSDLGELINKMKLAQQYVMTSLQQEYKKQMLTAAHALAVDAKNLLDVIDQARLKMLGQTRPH
Follistatin (Homo sapiens), sequence (P19883 whole entry, looked up): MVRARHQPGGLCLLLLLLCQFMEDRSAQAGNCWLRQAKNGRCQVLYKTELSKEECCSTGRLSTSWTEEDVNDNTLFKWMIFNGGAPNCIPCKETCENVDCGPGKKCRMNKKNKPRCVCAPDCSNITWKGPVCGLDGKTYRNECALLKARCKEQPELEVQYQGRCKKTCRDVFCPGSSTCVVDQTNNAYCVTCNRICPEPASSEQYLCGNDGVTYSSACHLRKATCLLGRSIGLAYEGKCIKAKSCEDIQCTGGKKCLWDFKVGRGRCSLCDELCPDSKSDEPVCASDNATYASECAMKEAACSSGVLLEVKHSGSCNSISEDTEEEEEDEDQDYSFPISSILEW
Luciferin 4-monooxygenase (Photinus pyralis), sequence (P08659 whole entry, looked up): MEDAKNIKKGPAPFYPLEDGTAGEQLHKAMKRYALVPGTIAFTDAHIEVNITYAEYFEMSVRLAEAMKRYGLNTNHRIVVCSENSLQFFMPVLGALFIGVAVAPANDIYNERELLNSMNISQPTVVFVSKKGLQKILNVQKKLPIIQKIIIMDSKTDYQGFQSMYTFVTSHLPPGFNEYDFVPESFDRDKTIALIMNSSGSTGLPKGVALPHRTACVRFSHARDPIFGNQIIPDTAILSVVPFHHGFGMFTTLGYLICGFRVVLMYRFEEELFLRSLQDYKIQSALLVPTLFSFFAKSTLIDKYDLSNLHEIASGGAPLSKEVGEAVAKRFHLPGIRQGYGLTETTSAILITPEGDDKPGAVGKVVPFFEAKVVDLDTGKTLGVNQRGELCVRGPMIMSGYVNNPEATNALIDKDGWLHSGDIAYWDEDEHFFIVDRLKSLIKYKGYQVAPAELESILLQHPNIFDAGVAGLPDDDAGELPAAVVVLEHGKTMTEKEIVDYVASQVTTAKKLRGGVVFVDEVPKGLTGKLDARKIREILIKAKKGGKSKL

`O=C1[C@@]23C=C(Br)[C@H](C[C@@H]2COC3)[C@]12CO2`: the composite z-score in [1] is -2.07; in [2], -3.63; in [3], 0.406; in test [4], -2.79; in test [5] it was -0.362; in test [6], -0.829. In addition, the composite z-score was -0.921 in the test on Lefty1; -2.06 in [8]; -0.139 in [10]; -1.08 in test [15]; -0.204 in test [16]; -0.672 with Torsin-1A (Homo sapiens) [17]. Further, the composite z-score with Torsin-1A (Homo sapiens) [18] was -0.666; in test [19], -0.0003. The z-score in test [7] is -0.096; in test [9] it was -0.0914 (inactive); in [11] it was -0.38 (inactive); in test [12], -0.00184 (inactive); in test [13], 1.04 (inactive); in test [14], 1.78 (inactive).
`COCCCNC(=O)[C@@H]1c2ccccc2C(=O)N(Cc2ccccc2)[C@H]1c1ccc(CO)cc1`: the composite z-score in [1] was 1.67; in test [2], 1.01; in test [3] it was -0.174; in test [4], 0.185; in test [5], 0.928; in [6] it was 0.594. The composite z-score in the test on Lefty1 was 0.206; in [8] it was 0.31; in [10], 0.23; in [15], 0.158; in test [16], 0.343; in the test with Torsin-1A (Homo sapiens) [17], 0.662. In addition, the composite z-score amounted to 1.29 with Torsin-1A (Homo sapiens) [18] and 0.857 in test [19]. Also, the z-score is 1.29 in [7]; 0.519 (inactive) in [9]; 0.285 (inactive) in [11]; 0.397 (inactive) in test [12]; 0.648 (inactive) in [13]; -1.01 (inactive) in test [14].
On to `COc1ccc([Si](C)(C)[C@H]2[C@H](CCO)O[C@@]3(C(=O)N(Cc4ccccc4)c4ccc(N5CCCCC5=O)cc43)[C@@H]2C)cc1`, for which the composite z-score in test [1] is 1.49; in test [2], 0.435; in test [3], 0.208; in test [4], 0.94; in test [5] it was 1.28; in test [6], 1.28. Further, the composite z-score is 0.628 in the test on Lefty1; 0.768 in test [8]; 0.116 in [10]; 0.381 in test [15]; -0.118 in [16]; 0.23 with Torsin-1A (Homo sapiens) [17]. Further, the composite z-score was determined as 1.67 with Torsin-1A (Homo sapiens) [18] and 0.929 in [19]. In addition, the z-score in test [7] was 2.23; in test [9], -1.08 (inactive); in test [11] it was -7.68 (inactive); in test [12], -1.98 (inactive); in test [13], 4.22 (inactive); in test [14], -1.16 (inactive).
In the case of `Cc1ccc([C@H]2C(C(=O)O)=CCN2S(=O)(=O)c2ccc(C)cc2)cc1`, the composite z-score was 0.388 in test [1]; 0.64 in test [2]; 1.36 in test [3]; -0.169 in test [4]; 0.585 in test [5]; -0.6 in test [6]. The composite z-score is 0.0829 in the test on Lefty1; 0.572 in [8]; -0.171 in test [10]; 0.468 in test [15]; 0.0108 in test [16]; 0.593 in the test with Torsin-1A (Homo sapiens) [17]. Also, the composite z-score stood at 0.435 in the test with Torsin-1A (Homo sapiens) [18] and 0.0688 in [19]. Further, the z-score is -0.575 in test [7]; 0.838 (inactive) in [9]; -0.849 (inactive) in test [11]; 0.668 (inactive) in test [12]; -0.48 (inactive) in [13]; -0.119 (inactive) in [14].
